# Values joined by “and” are separate entries in the source; they are usually repeats but may differ in a detail not shown here. Equal values may be shown once. Records with an inconclusive call do not appear. Where a call stands in place of a potency, no number is given. Active and inactive are the calls of the source. Unless noted, calls follow the shape of the dose curve; as a rule, active = well fitted curve in the direction sought with a large enough effect; inconclusive = small, poorly fitted or top-dose-only effect, or another doubt; inactive = no such curve, though single readings can be large; an effect the other way counts as inactive or inconclusive.
# Tests used:
# [1] = Cell Viability - LYMP2-013 (AID 970); also: nearly all actives have a fitted effect of over 55% in size
# Method in brief: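 In complete culture medium, human lymphoblastoid cells were dosed for 24 hr at 37 C, with tetraoctylammonium bromide (6.4pM to 92 uM) as positive control. Viability reflects luciferase-based ATP signal; AC50 derived from concentration-response curves.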
# [2] = Cell Viability - LYMP2-015 (AID 971); also: nearly all actives have a fitted effect of over 55% in size
# Method in brief: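 AC50 values reflect Hill-model fits of ATP-based luminescence (CellTiter-Glo) from a human lymphoblastoid line, 2500 cells/well, treated 24 hr at 37 C.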
# [3] = Cell Viability - LYMP2-017 (AID 972); also: nearly all actives have a fitted effect of over 55% in size
# Method in brief: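 In this qHTS format, lymphoblastoid cells in complete medium receive test compound for a day at 37 C before ATP content is quantified by luciferase luminescence. Reported AC50 figures come from standard Hill-equation curve fitting.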
# [4] = Cell Viability - LYMP2-019 (AID 973); also: nearly all actives have a fitted effect of over 55% in size
# Method in brief: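 AC50 values come from Hill-equation modelling of qHTS concentration-response curves, where viability is measured as luciferase-based ATP luminescence in the lymphoblastoid line after 24 hr compound exposure in complete culture medium.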
# [5] = Cell Viability - LYMP2-021 (AID 974)
# Method in brief: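 In qHTS format, compounds are tested against 2500 lymphoblastoid cells per well for 24 h; viable cell number is inferred from ATP-driven luciferase light, and Hill-equation fitting yields AC50 values.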
# [6] = Cell Viability - LYMP2-023 (AID 975)
# Method in brief: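 In this qHTS, ATP-based luciferase luminescence (CellTiter-Glo) is quantified in human lymphoblastoid cells after 24 hr compound treatment at 37 C; tetraoctylammonium bromide serves as positive control. Concentration-response curves are Hill-fitted to give AC50.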
# [7] = Cell Viability - LYMP2-025 (AID 976)
# Method in brief: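 Luminescent ATP readout after 24 hr treatment of a human lymphoblastoid line (LYMP2-025, 2500 cells/well, 37 C). Reagent developed 30 min at room temperature; AC50 fitted with the Hill equation.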
# [8] = Cell Viability - LYMP2-002 (AID 977);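 also: compound exposure lasted 24 h at 37 °C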
# Method in brief: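 Human lymphoblastoid cells, 2500/well, complete medium; 5 h 37 C settle; compound 24 h 37 C; CellTiter-Glo, 30 min RT; luminescence. Decrease in ATP = cytotoxicity; AC50 via Hill equation.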
# [9] = Cell Viability - LYMP2-006 (AID 978); also: nearly all actives have a fitted effect of over 60% in size
# Method in brief: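 Concentration-dependent loss of intracellular ATP in a human lymphoblastoid line after 24 hr treatment at 37 C was measured by CellTiter-Glo luminescence, with AC50 values obtained from standard Hill-equation modelling.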
# [10] = Cell Viability - LYMP2-007 (AID 979);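 also: cells exposed to compound for 24 h before reading; nearly all actives have a fitted effect of over 60% in size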
# Method in brief: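 Measured via luciferase-based ATP quantitation: lymphoblastoid cells, 24 hr compound exposure at 37 C, AC50 from Hill fits.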
# [11] = Cell Viability - LYMP2-008 (AID 980); also: nearly all actives have a fitted effect of over 60% in size
# Method in brief: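 Measured: ATP-dependent luminescence, proportional to viable cell number, in human lymphoblastoid cells treated 24 hr with compound in complete culture medium. Values are AC50s from Hill-equation modelling of qHTS titrations.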
# [12] = Cell Viability - LYMP2-010 (AID 981); also: nearly all actives have a fitted effect of over 55% in size
# Method in brief: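 This 24 hr viability screen uses LYMP2-010 lymphoblastoid cells, quantifies ATP via luciferase luminescence, and derives AC50 from Hill fits of qHTS concentration-response data.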
# [13] = Cell Viability - LYMP2-014 (AID 983); also: nearly all actives have a fitted effect of over 50% in size
# Method in brief: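 Quantitative HTS in lymphoblastoid cells: 24 hr compound exposure, then CellTiter-Glo ATP luminescence. Positive control was tetraoctylammonium bromide, 6.4pM to 92 uM.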
# [14] = Cell Viability - LYMP2-016 (AID 984); also: nearly all actives have a fitted effect of over 55% in size
# Method in brief: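 Acute toxicity in a Coriell human lymphoblastoid line is scored as loss of intracellular ATP over 24 h of treatment in complete medium. CellTiter-Glo signal is fitted across concentrations with the Hill equation to give AC50.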
# [15] = Cell Viability - LYMP2-018 (AID 985); also: nearly all actives have a fitted effect of over 50% in size
# Method in brief: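 In this qHTS viability assay, cells are treated for 24 hr and cellular ATP is quantified by luciferase-based luminescence, with tetraoctylammonium bromide as positive control.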
# [16] = Cell Viability - LYMP2-020 (AID 986); also: nearly all actives have a fitted effect of over 55% in size
# Method in brief: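 Cells at 2500 per well receive a 24 hr compound exposure at 37 C. Viability is measured as ATP-dependent luciferase luminescence, with AC50 modeled from qHTS concentration-response curves.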
# [17] = Cell Viability - LYMP2-022 (AID 987); also: nearly all actives have a fitted effect of over 55% in size
# Method in brief: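 In this qHTS cytotoxicity screen, compound titrations were incubated 24 hr at 37 C with human lymphoblastoid cells in complete medium. Luciferase-based ATP luminescence provided the viability signal.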
# [18] = Cell Viability - LYMP2-024 (AID 988); also: nearly all actives have a fitted effect of over 60% in size
# Method in brief: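 Cells at 2500 per well received compound for 24 hr after a 5 hr settling period. Viability was scored by CellTiter-Glo luminescence, with AC50 from Hill fits.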
# [19] = Cell Viability - LYMP2-026 (AID 989); also: nearly all actives have a fitted effect of over 50% in size
# Method in brief: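 Acute toxicity screen in complete culture medium, with 24 hr compound exposure at 37 C. Viability read as cellular ATP via luciferase reaction, with tetraoctylammonium bromide (6.4pM to 92 uM) as positive control.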
# [20] = Cell Viability - LYMP1-002 - Assay at 24 hr (AID 993)
# Method in brief: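 Viability was judged from intracellular ATP using a luciferase read-out, following a 24-hour compound incubation at 37 C of lymphoblastoid cells seeded at 2500 per well. Concentration-response data were fitted to the Hill equation for AC50.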
# [21] = Cell Viability - LYMP1-002 - Assay at 40 hr (AID 994); also: nearly all actives have a fitted effect of over 60% in size
# Method in brief: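 Concentration-dependent ATP loss after 40 hr treatment at 37 C defined toxicity; AC50 values were obtained by fitting the standard Hill equation.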
# [22] = molecular target: ATP-dependent 6-phosphofructokinase (Trypanosoma brucei brucei) (UniProt O15648); assay: qHTS Assay to Find Inhibitors of T. brucei phosphofructokinase: hit validation (AID 492961);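 also: luminescence reports ADP formed as PFK phosphorylates fructose-6-phosphate with ATP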
# Chain of ATP-dependent 6-phosphofructokinase (Trypanosoma brucei brucei) (O15648 whole entry, looked up): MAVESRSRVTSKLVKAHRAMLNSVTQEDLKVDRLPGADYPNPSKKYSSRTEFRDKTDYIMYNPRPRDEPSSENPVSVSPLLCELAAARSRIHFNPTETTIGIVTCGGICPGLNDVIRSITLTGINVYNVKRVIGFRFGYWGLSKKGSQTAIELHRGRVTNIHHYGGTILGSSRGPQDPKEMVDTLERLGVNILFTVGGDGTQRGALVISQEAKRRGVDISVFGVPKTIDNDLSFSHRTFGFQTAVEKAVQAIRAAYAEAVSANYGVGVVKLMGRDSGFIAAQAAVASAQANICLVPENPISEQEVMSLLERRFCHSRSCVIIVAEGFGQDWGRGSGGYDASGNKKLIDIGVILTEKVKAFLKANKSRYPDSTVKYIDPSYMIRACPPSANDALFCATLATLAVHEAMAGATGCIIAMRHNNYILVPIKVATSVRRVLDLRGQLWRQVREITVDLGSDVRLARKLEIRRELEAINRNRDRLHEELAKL
# Method in brief: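 Inhibition of parasite PFK is measured as reduced ADP formation, quantified via luciferase after ATP depletion. Assay used 0.1 mM ATP, 0.5 mM F6P, 1.25 nM enzyme, 45 min incubation.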
# [23] = molecular target: Estrogen receptor (Homo sapiens) (UniProt P03372); assay: qHTS assay for small molecule antagonists of estrogen receptor alpha signaling (AID 588513; active = well fitted curve in the direction sought with a large enough effect in the signal ratio, with a control signal flat, not every such curve was filed as active; the % refers to the signal ratio)
# Chain of Estrogen receptor (Homo sapiens) (P03372 whole entry, looked up): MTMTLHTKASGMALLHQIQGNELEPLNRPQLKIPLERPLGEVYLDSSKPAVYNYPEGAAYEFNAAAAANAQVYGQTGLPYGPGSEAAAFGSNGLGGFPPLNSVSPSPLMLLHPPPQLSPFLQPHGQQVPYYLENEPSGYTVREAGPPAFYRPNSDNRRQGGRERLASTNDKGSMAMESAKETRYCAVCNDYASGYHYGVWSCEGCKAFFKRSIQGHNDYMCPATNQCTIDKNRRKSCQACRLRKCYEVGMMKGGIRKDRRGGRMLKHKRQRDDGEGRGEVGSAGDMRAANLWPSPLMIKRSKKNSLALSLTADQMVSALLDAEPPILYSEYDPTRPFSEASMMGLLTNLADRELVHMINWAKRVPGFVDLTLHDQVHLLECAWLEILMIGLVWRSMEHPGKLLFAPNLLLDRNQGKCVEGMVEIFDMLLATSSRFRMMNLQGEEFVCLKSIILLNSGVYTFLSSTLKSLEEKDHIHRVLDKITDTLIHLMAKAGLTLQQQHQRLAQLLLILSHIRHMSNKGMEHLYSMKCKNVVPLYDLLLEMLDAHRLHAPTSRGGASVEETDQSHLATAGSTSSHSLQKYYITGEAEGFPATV
# Method in brief: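 Cells were plated at 5000/well and incubated 4 h at 37 C. Compounds were added as 1:2 dilution series, duplicates. 17-beta-estradiol (0.5nM final) was added for 18 h before CCF4 detection.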
# [24] = molecular target: Estrogen receptor (Homo sapiens) (UniProt P03372); assay: qHTS assay for small molecule agonists of estrogen receptor alpha signaling (AID 588514; calls by dose curve; also: nearly all actives have a fitted effect of over 70% in size)
# Method in brief: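 Fluorescence from CCF4 cleavage reports ER-alpha-driven beta-lactamase expression in HEK 293 cells treated 18 hrs at 37 C. Data normalized to 17-beta-estradiol (20 nM) and DMSO, fitted to Hill equation.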
# [25] = qHTS assay for small molecule antagonists of peroxisome proliferator-activated receptor delta signaling (AID 588535; active = well fitted inhibition curve with a large enough effect in the signal ratio, with a control signal flat, not every such curve was filed as active; the % refers to the signal ratio;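 as to max response: cells co-treated with a PPAR-delta agonist as stimulator during compound exposure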); conditions: HEK293T PPARd-UAS-bla, beta-lactamase FRET ratio, 18 h; 460 nm channel
# Method in brief: (§1)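 Beta-lactamase reporter read-out (405 nm excitation, 460/530 nm emission) after CCF4 loading for 2 hrs at RT. HEK293T PPAR-delta-UAS-bla cells, 2% charcoal/dextran FBS, compounds for 18 hrs at 37 C. Hill fit gave IC50 and efficacy.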
# [26] = molecular target: Peroxisome proliferator-activated receptor delta (Homo sapiens) (UniProt Q03181); assay: as above
# Chain of Peroxisome proliferator-activated receptor delta (Homo sapiens) (Q03181 whole entry, looked up): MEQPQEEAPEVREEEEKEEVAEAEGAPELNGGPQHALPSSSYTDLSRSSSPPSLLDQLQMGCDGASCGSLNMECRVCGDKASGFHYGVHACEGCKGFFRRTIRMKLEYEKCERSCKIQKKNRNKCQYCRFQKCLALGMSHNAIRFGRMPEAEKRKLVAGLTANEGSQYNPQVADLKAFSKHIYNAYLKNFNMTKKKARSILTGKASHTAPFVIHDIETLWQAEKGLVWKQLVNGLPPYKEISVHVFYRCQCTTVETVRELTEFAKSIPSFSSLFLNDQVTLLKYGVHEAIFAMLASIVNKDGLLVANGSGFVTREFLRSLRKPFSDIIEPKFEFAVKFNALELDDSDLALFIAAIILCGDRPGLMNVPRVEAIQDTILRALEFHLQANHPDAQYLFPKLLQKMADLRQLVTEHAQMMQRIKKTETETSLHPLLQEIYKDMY
# Method in brief: as §1
# [27] = molecular target: Peroxisome proliferator-activated receptor gamma (Homo sapiens) (UniProt P37231); assay: qHTS assay for small molecule agonists of peroxisome proliferator-activated receptor gamma signaling (AID 588536; active = well fitted curve in the direction sought with a large enough effect in the signal ratio, with a control signal flat, not every such curve was filed as active; the % refers to the signal ratio)
# Chain of Peroxisome proliferator-activated receptor gamma (Homo sapiens) (P37231 whole entry, looked up): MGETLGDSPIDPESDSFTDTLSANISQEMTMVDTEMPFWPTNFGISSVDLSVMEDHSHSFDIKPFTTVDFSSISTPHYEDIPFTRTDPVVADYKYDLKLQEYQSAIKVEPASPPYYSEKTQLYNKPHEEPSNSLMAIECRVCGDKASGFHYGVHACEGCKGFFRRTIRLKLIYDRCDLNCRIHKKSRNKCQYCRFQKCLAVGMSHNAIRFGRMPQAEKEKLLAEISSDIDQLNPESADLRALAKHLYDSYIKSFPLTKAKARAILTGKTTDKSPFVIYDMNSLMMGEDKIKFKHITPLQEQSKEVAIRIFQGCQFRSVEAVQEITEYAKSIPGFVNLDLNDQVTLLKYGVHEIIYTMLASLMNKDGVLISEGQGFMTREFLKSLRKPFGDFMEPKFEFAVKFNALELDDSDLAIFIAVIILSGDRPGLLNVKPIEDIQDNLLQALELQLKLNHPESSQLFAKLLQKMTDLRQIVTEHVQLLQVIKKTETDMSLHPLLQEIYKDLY
# Method in brief: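 Compound treatment: 16 h, 37 C, HEK293 GeneBLAzer cells. Detection: CCF4, 2 h RT. Values: Hill-fit EC50, efficacy as % of 2 uM rosiglitazone.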
# [28] = molecular target: Vitamin D3 receptor (Homo sapiens) (UniProt P11473); assay: qHTS assay for small molecule antagonists of vitamin D receptor signaling (AID 588541; calls by dose curve;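 also: receptor activated by calcitriol during compound treatment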)
# Chain of Vitamin D3 receptor (Homo sapiens) (P11473 whole entry, looked up): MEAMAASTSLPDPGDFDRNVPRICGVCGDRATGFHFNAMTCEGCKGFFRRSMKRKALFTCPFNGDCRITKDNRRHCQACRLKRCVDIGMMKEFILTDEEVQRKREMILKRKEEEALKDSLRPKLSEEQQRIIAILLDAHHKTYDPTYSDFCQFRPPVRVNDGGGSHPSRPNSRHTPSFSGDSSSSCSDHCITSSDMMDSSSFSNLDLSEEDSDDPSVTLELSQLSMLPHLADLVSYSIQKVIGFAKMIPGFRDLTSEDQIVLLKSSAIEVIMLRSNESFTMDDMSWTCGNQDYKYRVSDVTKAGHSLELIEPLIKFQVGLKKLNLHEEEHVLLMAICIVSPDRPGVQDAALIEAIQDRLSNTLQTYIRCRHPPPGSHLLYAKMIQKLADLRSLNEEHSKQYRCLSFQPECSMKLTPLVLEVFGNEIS
# Method in brief: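 VDR-UAS-bla HEK293T cells in 2% charcoal-stripped FBS were stimulated with 1-alpha,25-dihydroxyvitamin D3 (3 nM final) plus compound for 16 h at 37 C. The beta-lactamase CCF4 readout was normalized to 50 nM agonist and DMSO, and Hill fits gave IC50.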
# [29] = molecular target: Vitamin D3 receptor (Homo sapiens) (UniProt P11473); assay: qHTS assay for small molecule agonists of vitamin D receptor signaling (AID 588543; calls by dose curve)
# Method in brief: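 qHTS in agonist mode: compound titrations stimulate a VDR-driven β-lactamase reporter in HEK293T cells over 16 h at 37 °C. Response normalized to 50 nM 1α,25-dihydroxyvitamin D3 = 100%, DMSO = 0%; Hill fitting gives EC50 and maximal response.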
# [30] = qHTS assay for small molecule agonists of retinoid X receptor alpha signaling (AID 588544); conditions: HEK293T RXRa-UAS-bla, beta-lactamase reporter, 18 h; 530 nm emission
# [31] = molecular target: Thyroid hormone receptor beta (Homo sapiens) (UniProt P10828); assay: qHTS assay for small molecule agonists of thyroid hormone receptor beta signaling (AID 588545; calls by dose curve)
# Chain of Thyroid hormone receptor beta (Homo sapiens) (P10828 whole entry, looked up): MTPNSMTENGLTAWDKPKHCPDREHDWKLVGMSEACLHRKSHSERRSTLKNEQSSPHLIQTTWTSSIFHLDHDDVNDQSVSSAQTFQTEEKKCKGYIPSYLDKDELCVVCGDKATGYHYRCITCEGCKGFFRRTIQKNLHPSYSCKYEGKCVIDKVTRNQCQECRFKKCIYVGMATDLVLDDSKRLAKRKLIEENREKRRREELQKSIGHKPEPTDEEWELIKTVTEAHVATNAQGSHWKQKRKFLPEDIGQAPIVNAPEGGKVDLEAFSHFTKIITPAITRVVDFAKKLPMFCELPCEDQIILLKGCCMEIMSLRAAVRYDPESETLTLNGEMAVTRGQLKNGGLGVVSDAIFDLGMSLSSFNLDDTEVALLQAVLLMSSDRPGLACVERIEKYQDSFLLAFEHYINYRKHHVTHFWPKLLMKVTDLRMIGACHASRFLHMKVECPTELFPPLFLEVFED
# Method in brief: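 HEK 293 TR-UAS-bla; agonist mode; 18 hrs, 37 C; CCF4, ex 405/em 460 and 530 nm; norm. T3 10 nM = 100%, DMSO = 0%; Hill fit → EC50, efficacy.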
# [32] = qHTS assay for small molecule antagonists of retinoid X receptor alpha signaling (AID 588546; active = well fitted inhibition curve with a large enough effect in the signal ratio, with a control signal flat, not every such curve was filed as active; the % refers to the signal ratio;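 also: cells stimulated with 9-cis-retinoic acid as agonist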); conditions: HEK293T RXRa-UAS-bla, beta-lactamase ratio, antagonist mode; measured here: W530 green channel, cytotoxicity proxy
# Method in brief: (§2)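 Beta-lactamase reporter inhibition, read as CCF4 fluorescence ratio (ex 405, em 460/530 nm) after 2 h at RT. HEK293T UAS-bla cells, 2500/well, were stimulated with 9-cis-RA at 500 or 100 nM final alongside test compound for 18 h at 37 C.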
# [33] = molecular target: Retinoic acid receptor RXR-alpha (Homo sapiens) (UniProt P19793); assay: as above; conditions: HEK293T RXRa-UAS-bla, beta-lactamase ratio, antagonist mode
# Chain of Retinoic acid receptor RXR-alpha (Homo sapiens) (P19793 whole entry, looked up): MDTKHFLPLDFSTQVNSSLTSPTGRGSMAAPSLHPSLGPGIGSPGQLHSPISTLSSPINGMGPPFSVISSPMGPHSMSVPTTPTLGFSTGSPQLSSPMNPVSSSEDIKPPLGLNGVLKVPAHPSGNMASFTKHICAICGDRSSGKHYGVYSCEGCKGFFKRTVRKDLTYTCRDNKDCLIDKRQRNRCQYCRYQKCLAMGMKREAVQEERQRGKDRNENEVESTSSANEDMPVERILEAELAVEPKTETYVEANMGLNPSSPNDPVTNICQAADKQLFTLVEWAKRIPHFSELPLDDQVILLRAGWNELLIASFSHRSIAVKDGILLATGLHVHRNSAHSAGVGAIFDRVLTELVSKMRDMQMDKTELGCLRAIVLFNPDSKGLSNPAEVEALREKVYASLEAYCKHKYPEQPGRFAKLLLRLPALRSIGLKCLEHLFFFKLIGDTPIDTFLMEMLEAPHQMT
# Method in brief: as §2
# [34] = molecular target: Thyroid hormone receptor beta (Homo sapiens) (UniProt P10828); assay: qHTS assay for small molecule antagonists of thyroid hormone receptor beta signaling (AID 588547; active = well fitted inhibition curve with a large enough effect in the signal ratio, with a control signal flat, not every such curve was filed as active; the % refers to the signal ratio;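 also: cells stimulated with 0.4 nM T3 agonist during compound exposure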); conditions: TR-UAS-bla HEK293, beta-lactamase ratio, antagonist mode, 18 h
# Method in brief: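 TR-UAS-bla GripTite HEK293 cells in 2% charcoal/dextran FBS medium; compounds 0.59 nM to 92 uM with T3 at 0.4nM final, 18 h at 37 C. Beta-lactamase read by CCF4 fluorescence (460/530 nm); Hill fits gave IC50 and efficacy.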
# [35] = molecular target: Luciferin 4-monooxygenase (Photinus pyralis) (UniProt P08659); assay: Biochemical firefly luciferase enzyme assay for NPC (AID 624030);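 also: purified P. pyralis luciferase at 10 nM with luciferin and ATP substrate; nearly all actives have a fitted effect of over 70% in size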
# Chain of Luciferin 4-monooxygenase (Photinus pyralis) (P08659 whole entry, looked up): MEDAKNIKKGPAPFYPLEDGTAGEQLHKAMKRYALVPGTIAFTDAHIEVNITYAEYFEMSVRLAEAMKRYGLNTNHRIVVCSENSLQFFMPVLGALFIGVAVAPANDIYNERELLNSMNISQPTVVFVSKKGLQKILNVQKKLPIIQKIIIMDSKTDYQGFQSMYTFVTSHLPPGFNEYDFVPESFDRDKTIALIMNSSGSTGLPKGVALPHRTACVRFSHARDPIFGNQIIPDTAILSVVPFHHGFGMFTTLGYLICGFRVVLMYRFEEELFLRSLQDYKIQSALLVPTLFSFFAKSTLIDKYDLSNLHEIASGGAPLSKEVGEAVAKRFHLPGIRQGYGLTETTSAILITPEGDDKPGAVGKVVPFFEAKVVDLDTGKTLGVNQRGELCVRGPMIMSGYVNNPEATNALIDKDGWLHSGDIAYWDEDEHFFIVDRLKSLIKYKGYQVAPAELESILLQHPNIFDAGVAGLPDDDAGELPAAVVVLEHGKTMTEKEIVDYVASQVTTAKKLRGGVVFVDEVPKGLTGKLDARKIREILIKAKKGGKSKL
# Method in brief: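 Purified P. pyralis luciferase at 10 nM in 50 mM Tris Acetate (final), luminescence read within 5 minutes of enzyme addition to compounds. Activity normalised to PTC124 versus DMSO; concentration-response curves classed by r2, magnitude and activity.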
# [36] = S16 Schwann cell viability assay (CellTiter-Glo assay) (AID 624031); also: nearly all actives have a fitted effect of over 70% in size
# Method in brief: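 CellTiter-Glo ATP luminescence counter-screen in untransfected S16 rat Schwann cells, 24h compound exposure at 37 degree Celsius after overnight seeding (500-750 cells/well); response scaled between cell-free wells and DMSO (0% activity), curves classed by r2 and magnitude.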
# [37] = S16 Schwann cell PMP22 intronic element firefly luciferase assay (AID 624032); also: nearly all actives have a fitted effect of over 30% in size
# Method in brief: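 Rat S16 Schwann cells stably carrying firefly luciferase driven by a PMP22 intronic element, in 10% FBS, treated 24 h at 37 C. ONE-Glo luminescence normalized to PTC124 control and DMSO (0%); curves classed by r2, magnitude and activity.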
# [38] = S16 Schwann cell PMP22 intronic element beta-lactamase assay (AID 624044; calls by dose curve; also: nearly all actives have a fitted effect of over 15% in size); conditions: S16 rat Schwann cells, PMP22 element beta-lactamase FRET, 24 h; ratio activity, negative = inhibition: at 38.3 µM (top of the series)
# Method in brief: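 Beta-lactamase reporter under a PMP22 intronic regulatory element in stable S16 rat Schwann cells; 24 h compound exposure. 460 nm blue signal normalized between DMSO (0%) and potassium clavulanate, with 535 nm FRET tracking viability; curves classed by r2 and response.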
smiles,measurement,setting,value
CN1[C@H]2CC(OC(=O)[C@H](CO)c3ccccc3)C[C@H]1[C@H]1O[C@H]12 (stereo partly drawn),Potency,[1],inactive
same,Potency,[2],inactive
same,Potency,[3],inactive
same,Potency,[4],inactive
same,Potency,[5],inactive
same,Potency,[6],inactive
same,Potency,[7],inactive
same,Potency,[8],inactive
same,Potency,[9],inactive
same,Potency,[10],inactive
same,Potency,[11],inactive
same,Potency,[12],inactive
same,Potency,[13],inactive
same,Potency,[14],inactive
same,Potency,[15],inactive
same,Potency,[16],inactive
same,Potency,[17],inactive
same,Potency,[18],inactive
same,Potency,[19],inactive
same,Potency,[20],inactive
same,Potency,[21],inactive
same,Potency,[22],inactive
same,Potency,[23],inactive
same,outcome,[24],inactive
same,max response,[25],-6.66% and 15.5%
same,outcome,[26],inactive
same,outcome,[27],inactive
same,Potency,[28],inactive
same,outcome,[29],inactive
same,max response,[30],3.87% and -2.7%
same,outcome,[31],inactive
same,max response,[32],-12.3% and -10.2%
same,max response,[33],-1.24% (inactive) and 3.3% (inactive)
same,activity change % (negative = inhibition),[34],-22.7% (inactive) and -1.59% (inactive)
same,Potency,[35],inactive
same,Potency,[36],inactive
same,Potency,[37],inactive
same,Potency,[38],inactive

# From PubChem BioAssay (NCATS)
